# PubChem BioAssay (NCATS)
# Results filed as inconclusive are left out. Where a call stands in place of a potency, no number is given. A number with no mark means an inactive call. Activity calls are given as the source filed them. Calls follow the shape of the dose curve; as a rule, active = well fitted curve in the direction sought with a large enough effect; inconclusive = small, poorly fitted or top-dose-only effect, or another doubt; inactive = no such curve, though single readings can be large; an effect the other way counts as inactive or inconclusive.
# Key:
# [1] = system: Zika virus NS2B-NS3 protease; assay: Primary screen GU AMC qHTS for Zika virus inhibitors (AID 1347154); conditions: Zika NS2B-NS3 unlinked protease, AMC fluorogenic substrate; series mostly up to 54.1 µM; also: nearly all actives have a fitted effect of over 70% in size; also: potency is read from the fitted curve at half-maximal effect
# In short: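 Unlinked Zika NS2B hydrophilic domain–NS3 protease complex at 25 nM in 10 mM Tris-HCl pH 8.0, 0.01% Tween 20, with an AMC peptide substrate. Fluorescence change (340/450 nm) over 15 min at room temperature, normalized to controls, fitted to 4-parameter Hill.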
# [2] = target: N-terminal Xaa-Pro-Lys N-methyltransferase 1 (Homo sapiens) (UniProt Q9BV86); assay: qHTS Assay for Inhibitors of N-terminal methyltransferase 1 (NTMT1): LOPAC validation of the NTMT1 SAHH-coupled ThioGlo3 Assay (AID 1347143); conditions: recombinant NTMT1, SAHH-coupled ThioGlo3 fluorescence; series mostly up to 114 µM;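 also: SAH from peptide methylation measured as thiol fluorescence via SAHH coupling and ThioGlo3; nearly all actives have a fitted effect of over 70% in size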
# N-terminal Xaa-Pro-Lys N-methyltransferase 1 (Homo sapiens), sequence (Q9BV86 whole entry, looked up): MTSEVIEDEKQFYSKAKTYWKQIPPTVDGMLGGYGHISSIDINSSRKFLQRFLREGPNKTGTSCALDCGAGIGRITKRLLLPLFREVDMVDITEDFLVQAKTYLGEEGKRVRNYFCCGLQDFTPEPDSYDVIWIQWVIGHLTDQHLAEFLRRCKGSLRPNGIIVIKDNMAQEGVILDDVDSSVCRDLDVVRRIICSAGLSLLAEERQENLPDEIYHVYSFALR
# In short: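 Recombinant human NTMT1 (125nM) was pre-incubated 1 min at room temperature with compounds over a concentration range, then a mix of 100uM SAM, 10uM SAHH and 15uM ThioGlo3 (concentrations in added reagent) was added. ThioGlo3 fluorescence (ex 340/em 450nm) after 30 min was normalized to the initial reading.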
# [3] = system: Zika virus NS2B-NS3 protease (unlinked); assay: Optimization of GU AMC qHTS for Zika virus inhibitors: Unlinked NS2B-NS3 protease assay (AID 1347151); conditions: recombinant ZIKV NS2B-NS3 protease, fluorogenic AMC substrate; series mostly up to 52.5 µM; also: nearly all actives have a fitted effect of over 80% in size
# In short: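 Noncovalent complex of NS2B hydrophilic domain and NS3 protease domain, 25 nM final, in 10 mM Tris-HCl pH 8.0, 0.01% Tween 20. AMC fluorescence change over 15 min at room temperature was fitted to a 4-parameter Hill equation.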
# [4] = target: Lysine-specific demethylase 5B (Homo sapiens) (UniProt Q9UGL1); assay: Optimization screen for KDM5B Histone Demethylases FDH coupled qHTS against the LOPAC library (AID 1347166); conditions: KDM5B demethylation, FDH-coupled NADH fluorescence (FDH is formaldehyde dehydrogenase); series mostly up to 57.5 µM
# Lysine-specific demethylase 5B (Homo sapiens), sequence (Q9UGL1 whole entry, looked up): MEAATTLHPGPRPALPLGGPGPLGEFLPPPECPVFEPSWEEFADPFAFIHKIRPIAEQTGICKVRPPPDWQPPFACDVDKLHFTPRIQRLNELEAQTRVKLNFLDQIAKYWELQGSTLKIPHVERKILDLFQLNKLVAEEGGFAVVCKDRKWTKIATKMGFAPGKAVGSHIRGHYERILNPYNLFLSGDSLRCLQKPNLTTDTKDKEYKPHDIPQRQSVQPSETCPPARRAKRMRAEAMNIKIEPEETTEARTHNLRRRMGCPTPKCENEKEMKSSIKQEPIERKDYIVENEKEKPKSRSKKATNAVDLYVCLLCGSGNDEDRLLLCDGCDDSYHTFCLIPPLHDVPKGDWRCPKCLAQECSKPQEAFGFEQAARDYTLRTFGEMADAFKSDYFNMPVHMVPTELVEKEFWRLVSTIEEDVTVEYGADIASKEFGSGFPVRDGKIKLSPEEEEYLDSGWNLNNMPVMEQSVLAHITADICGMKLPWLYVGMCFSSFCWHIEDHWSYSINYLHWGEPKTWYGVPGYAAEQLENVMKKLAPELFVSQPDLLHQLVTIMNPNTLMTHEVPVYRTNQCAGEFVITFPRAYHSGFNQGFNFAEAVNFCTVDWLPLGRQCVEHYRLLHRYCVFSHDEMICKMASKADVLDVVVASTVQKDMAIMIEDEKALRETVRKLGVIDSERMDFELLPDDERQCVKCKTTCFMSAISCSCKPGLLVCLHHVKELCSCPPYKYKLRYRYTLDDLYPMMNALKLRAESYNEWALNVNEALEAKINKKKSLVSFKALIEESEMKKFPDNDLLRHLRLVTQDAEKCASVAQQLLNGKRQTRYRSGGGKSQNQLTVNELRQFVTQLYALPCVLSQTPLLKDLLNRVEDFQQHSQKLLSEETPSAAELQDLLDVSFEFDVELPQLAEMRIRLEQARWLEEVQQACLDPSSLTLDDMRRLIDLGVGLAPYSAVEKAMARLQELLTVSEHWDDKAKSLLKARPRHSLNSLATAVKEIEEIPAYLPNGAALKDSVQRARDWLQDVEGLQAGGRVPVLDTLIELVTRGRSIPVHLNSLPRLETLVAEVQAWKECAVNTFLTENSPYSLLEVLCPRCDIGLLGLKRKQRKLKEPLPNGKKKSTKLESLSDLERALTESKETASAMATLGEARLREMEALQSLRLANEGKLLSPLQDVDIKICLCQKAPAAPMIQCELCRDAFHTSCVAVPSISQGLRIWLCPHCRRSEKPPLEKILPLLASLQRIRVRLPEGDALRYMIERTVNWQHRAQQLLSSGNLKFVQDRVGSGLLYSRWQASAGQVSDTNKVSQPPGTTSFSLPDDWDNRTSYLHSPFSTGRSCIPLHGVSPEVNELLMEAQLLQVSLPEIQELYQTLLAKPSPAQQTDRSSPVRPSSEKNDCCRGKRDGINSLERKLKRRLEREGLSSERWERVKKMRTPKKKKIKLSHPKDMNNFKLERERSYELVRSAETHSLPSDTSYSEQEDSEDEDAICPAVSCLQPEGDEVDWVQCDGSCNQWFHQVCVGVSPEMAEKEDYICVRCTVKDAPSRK
# In short: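 KDM5BDeltaAP (200nM final) preincubated 10 min with compound, then 12.5uM H3K4Me3, 25uM a-ketoglutarate, ascorbate, Fe(II), NAD+ and FDH added; 50mM HEPES pH 7.5, 0.01% Tween-20. NADH fluorescence (340/450 nm) change over 30 min, room temperature.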
# [5] = system: Zika virus NS2B-NS3 protease (linked construct); assay: Primary screen NINDS Rhodamine qHTS for Zika virus inhibitors (AID 1347160); conditions: purified NS2B-NS3 protease, Rhodamine110 substrate fluorescence; series mostly up to 57.1 µM; also: nearly all actives have a fitted effect of over 55% in size
# In short: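 Kinetic fluorescence (Ex 480 nm, Em 540 nm) over 15 min with 1.5 microM Rhodamine110 peptide and 25 nM linked protease.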
# [6] = system: Zika virus NS2B-NS3 protease (linked construct); assay: Confirmatory screen NINDS AMC qHTS for Zika virus inhibitors (AID 1347152); conditions: Purified linked NS2B-NS3, AMC substrate fluorescence; also: potency is read from the fitted curve at half-maximal effect; nearly all actives have a fitted effect of over 70% in size
# In short: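 Purified NS2B-NS3 protease with NS2B hydrophilic domain linked to NS3 protease domain by flexible linker, 1 nM final in 10 mM Tris-HCl pH 8.0, 0.01% Tween 20. Compounds preincubated 15 min, room temperature; Bz-Nle-KRR-AMC 10 microM (Km 18.3 µM); 15-min fluorescence change, 4-parameter Hill fit.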
# [7] = system: Zika virus NS2B-NS3 protease (unlinked complex); assay: Confirmatory screen GU AMC qHTS for Zika virus inhibitors (AID 1347153); conditions: Recombinant NS2B-NS3 protease, AMC substrate fluorescence;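 also: enzyme at 25 nM with substrate at 10 µM below its Km of 18.3 µM; potency is read from the fitted curve at half-maximal effect; nearly all actives have a fitted effect of over 70% in size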
# In short: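 Fluorescence change (ex 340/em 450 nm) over 15 min, ~20% substrate conversion, normalized to no-inhibitor and no-enzyme controls, then Hill-fitted. Unlinked protease at 25 nM; AMC peptide 10 µM.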
# [8] = system: Zika virus NS2B-NS3 protease (unlinked complex); assay: Primary screen GU Rhodamine qHTS for Zika virus inhibitors: Unlinked NS2B-NS3 protease assay (AID 1347159); conditions: Recombinant ZIKV NS2B-NS3 protease, Rhodamine110 substrate fluorescence; series mostly up to 107 µM; also: nearly all actives have a fitted effect of over 60% in size; also: potency is read from the fitted curve at half-maximal effect
# In short: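 A qHTS format was used, with compound concentrations ranging up to 114 microM. Each compound was preincubated with 25 nM NS2B-NS3 protease, and the substrate was then added at 1.5 microM. Curves were fitted with a 4-parameter Hill model.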
# [9] = Confirmatory screen NINDS Rhodamine qHTS for Zika virus inhibitors (AID 1347161); conditions: purified enzyme assay, Rhodamine110 substrate fluorescence, 15 min; series mostly up to 114 µM; also: nearly all actives have a fitted effect of over 60% in size; also: potency is read from the fitted curve at half-maximal effect;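 as to activity change, negative = inhibition: purified Zika NS2B-NS3 protease with linked NS2B cofactor domain and Rhodamine110 peptide substrate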
# In short: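 Purified NS2B-NS3 protease with the NS2B hydrophilic domain joined by a flexible linker (25 nM) in 10 mM Tris-HCl pH 8.0, 0.01% Tween 20, preincubated 15 min at RT with compound; Rhodamine110 peptide substrate 1.5 µM; fluorescence change over 15 min; 4-parameter Hill fit.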
# [10] = HepG2 cells viability qHTS for Zika virus inhibitors (AID 1347168); conditions: Zika counter-screen; series mostly up to 45.9 µM
# In short: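 Cells seeded at 2.5 x 10^5 cells/mL in DMEM with 4% FBS and attached overnight at 37 degrees C, then exposed to compound for 24 to 48 hours. Viability read as ATP content by CellTiter Glo luminescence.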
# [11] = Confirmatory screen GU Rhodamine qHTS for Zika virus inhibitors qHTS (AID 1347157); conditions: purified enzyme assay, Rhodamine110 substrate fluorescence, 15 min; series mostly up to 65.2 µM; also: nearly all actives have a fitted effect of over 70% in size
# In short: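 Noncovalent NS2B hydrophilic domain/NS3 protease complex (25 nM final) in 10 mM Tris-HCl pH 8.0, 0.01% Tween 20, preincubated 15 min with compounds (up to 114 microM), then 1.5 microM Rhodamine110 substrate. Fluorescence change over 15 min fitted to 4-parameter Hill.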
# [12] = Tertiary RLuc qRT-PCR qHTS assay for Zika virus inhibitors (AID 1347169); conditions: infected Vero cells, reporter luminescence, 48-72 h; series mostly up to 45.9 µM; also: top concentration of the series differs between compounds; nearly all actives have a fitted effect of over 55% in size
# In short: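 Vero cells (1,000 per well) plated overnight at 37 degrees C, treated with compound in DMSO, then infected with recombinant ZIKV-RLuc (Cambodian) at MOI 1-2 for 48-72 hrs. Live-cell Renilla luciferase substrate added; luminescence read after 1-1.5 hrs.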
smiles,measurement,setting,value
Nc1ncnc2c1nc(Cl)n2[C@@H]1O[C@H](CO)[C@@H](O)[C@@H]1O,Potency,[1],inactive
C[C@H](NC(=O)c1sccc1OCc1ccc(Cl)cc1)c1ccccc1,Potency,[1],inactive
CC1=C(/C=C/C(C)=C/C=C/C(C)=C/C(=O)Nc2ccc(O)cc2)C(C)(C)CCC1,Potency,[2],inactive
same,Potency,[1],inactive
NCCS,Potency,[3],inactive
same,Potency,[1],inactive
same,outcome,[4],inactive
COc1cccc2c1CCCC2CCCN1CCN(C2CCCCC2)CC1 (stereo not given),Potency,[1],inactive
Clc1cc(Cl)cc(CNc2ncncc2-c2ccc3c(c2)OCO3)c1,Potency,[1],inactive
CC(=Cc1ccccc1)C=C1SC(=S)N(CC(=O)O)C1=O,Potency,[1],inactive
O=C(O)CCc1nc(-c2ccccc2)c(-c2ccccc2)o1,Potency,[2],inactive
same,Potency,[1],inactive
same,Potency,[5],inactive
COc1ccc2cc(-c3nc(-c4ccc(S(C)=O)cc4)[nH]c3-c3ccncc3)ccc2c1 (stereo not given),Potency,[6],17.1 µM (active)
same,Potency,[7],17.1 µM (active)
same,Potency,[1],17.1 µM (active)
same,Potency,[8],inactive
same,Potency,[5],inactive
CC(C)OC(=O)C(C)(C)Oc1ccc(C(=O)c2ccc(Cl)cc2)cc1,Potency,[2],inactive
same,outcome,[4],inactive
COc1ccc(Cc2nccc3cc(OC)c(OC)cc23)cc1OC,Potency,[3],inactive
same,outcome,[4],inactive
C[C@@H](O)[C@H]1C(=O)N2C(C(=O)O)=C(S[C@@H]3CN[C@H](C(=O)N(C)C)C3)[C@H](C)[C@H]12,Potency,[1],inactive
CCN(CC)C(=O)c1ccc(O)c(OC)c1,Potency,[3],inactive
same,Potency,[1],inactive
same,outcome,[4],inactive
Cc1ccn(-c2ccc(-c3ncco3)cc2)c(=O)c1-c1ccc2nc(N)ncc2c1,Potency,[7],30.4 µM (active)
same,Potency,[5],inactive
same,Potency,[9],49.3 µM (active)
same,outcome,[10],inactive
CC(C)C[C@H](CC(=O)O)C(=O)N[C@@H](Cc1c[nH]c2ccccc12)C(=O)N[C@@H](C)c1ccccc1,Potency,[1],inactive
CC(C)(C)Cn1c(N)nc2ccc(-c3[nH]c(C(C)(C)C)nc3-c3ccc(F)cc3)nc21,Potency,[1],10.8 µM (active)
same,Potency,[8],inactive
same,Potency,[5],inactive
COc1cc2ncnc(-n3nc(-c4ccccn4)nc3N)c2cc1OC,Potency,[1],inactive
same,Potency,[8],inactive
same,Potency,[5],inactive
COC(=O)N[C@H](C(=O)N1CCC[C@@H]1c1ncc(-c2ccc(-c3ccc(-c4cnc([C@@H]5CCCN5C(=O)[C@@H](NC(=O)OC)C(C)C)[nH]4)cc3)cc2)[nH]1)C(C)C,Potency,[1],30.4 µM (active)
O=C(O)c1cc(O)c2c(c1)C(=O)c1cccc(O)c1C2=O,Potency,[1],24.8 µM (active)
Cc1ccccc1C(C(=O)NC1CCCCC1)N(C(=O)Cn1ccnc1C)c1cccc(F)c1 (stereo not given),Potency,[1],inactive
same,Potency,[8],inactive
same,Potency,[5],inactive
COc1cc(O)c2c(c1)C(=O)c1cc(C)cc(O)c1C2=O,Potency,[1],inactive
CC=CCC=CCCC(=O)[C@H]1O[C@@H]1C(N)=O,Potency,[1],inactive
C[N+](C)(C)CC(=O)O,Potency,[1],inactive
O=C(CCN1CCN(C(=O)OCc2cc(Cl)cc(Cl)c2)CC1)c1ccc2[nH]c(=O)oc2c1,Potency,[1],inactive
same,Potency,[8],44.7 µM (active)
O=c1c(O)c(-c2ccc(O)cc2)oc2cc(O)cc(O)c12,Potency,[1],inactive
same,Potency,[11],inactive
same,Potency,[9],inactive
same,"activity change, negative = inhibition",[12],13.5% [at 0.997 µM]
O=C1NC(=O)C(=Cc2ccc(-c3ccc(F)cc3)o2)S1,Potency,[1],inactive
C[C@]12CCC3c4ccc(O)cc4CCC3C1CCC2=O (stereo not given in full),Potency,[1],inactive
NC(=O)[C@@H](CCC(F)(F)F)N(Cc1ccc(-c2ncon2)cc1F)S(=O)(=O)c1ccc(Cl)cc1,Potency,[1],inactive
C[N+]1(C)[C@@H]2CC(OC(=O)[C@H](CO)c3ccccc3)C[C@H]1[C@H]1O[C@@H]12 (stereo not given in full),Potency,[1],inactive
